From the supplement of paper PMC6555819

Each sequence was assayed on FXR:RXRa (NR concentration 270 nM, RXRa partner concentration 90 nM) (assay: PBM binding z-score (relative to random genomic background probes); higher = stronger binding; sequences stand for … in GC…GCGATTGACAGCGTAGAATGAAGG).
In short: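 Binding z-scores take random background probes as their reference. They come from custom Agilent 4×180K protein-binding microarrays incubated 1 h with ligand-free nuclear receptor dimers, with antibodies against each partner (one per run) detecting binding. Scanned fluorescence was regression-normalized.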

Sequence	PBM binding z-score
ATCGAAAGGTAGACGAGGTGAGTATACACCGTTT	0.276
CAGCCTAGGTCAGGGCCGGTATAGGAGGAACGTT	1.62
CAAACTAGGTCAAGAGGTCGAAGTCCGCTTCCCG	5.04
TAGCCTAGGTCATTGGGGCAGTATAGTACGCATC	4.67
CGAACTAGGTCATTGACAGGACAGTGAATAGTAA	4.56
AGATGTAGGTTACATCCGGGTCATTCAGGCTATG	2.09
CAAACTAGGTCAAAGAGGTCAAAGTCCGTGCGTA	6.71
CATACAGGGTCAGCTAGGCCAGGGTAGGGACGGC	4.52
GCTTACGGGTCGAAGGTTATAGCATGAATAGAAT	2.01
CCTATTGGGCCACGAAAGGTCATTGATTCAGTGA	3.94
CCCACTGGGCCAAAGGTCATTGATTCCAATGCTC	4.95
CCGACTGGGGCAAAAGTTACCATACTCAGTACGA	-0.402
ACTAGCAGGCCAAGTTTGGGTCACTCTAACAAAG	0.184
CGAACTAAGTCAGAACAGGACAGTGAAGGATGAT	-0.105
ACAGACAGTTGATGAAGGTAACTCAGGCTATCAT	0.165
ATCTCTAGGTAACCAAGTTCAGTGGATGCCGAAC	0.155
CAAACTAGGTCACCGGAAGGTCAAGGTCCGCATG	5.96
CCTTACGGGTCACTGACAGTTTATAGCATTTGGA	5.44
AGGCAAAGTTCAGGACGAGGTAACGTAAAGCACG	4.22
CGTCCAAGGCCAGCAGGTCAGTGAAAGCGACGTG	0.378
ATCTCTAGGTAAGACTCAGTGCAGTGAAGAACGC	0.188
CCGACTGGGGCATAAGGTTAACATAAGCCAGCCC	0.54
